From PubChem BioAssay AID624297 (National Center for Advancing Translational Sciences (NCATS), 2012)
About 6,200 (1.8%) of roughly 340,000 compounds were called active. Inconclusive results (about 10%) are left out. The list comes from a sample in which actives are over-represented; it also holds similar structures and randomly drawn compounds. A number with no mark means an inactive call. The call rests on the fitted dose curve; in most records, active means well fitted activation curve with a large enough effect; inconclusive means small, poorly fitted or top-dose-only effect; inactive means no such curve, though single readings can be large or run the other way.

Assay: A quantitative high throughput screen for small molecules that induce DNA re-replication in SW480 colon adenocarcinoma cells. Further: nearly all actives have a fitted effect of over 55% in size. On re-replication activation: % of control where 0% means no effect.
Settings: Hoechst DNA content imaging, 48 h; series mostly up to 46.1 µM; re-replication activation: at the top concentration
Method in brief: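 Hoechst fluorescence of nuclei (405 nm excitation, 500-530 nm emission) measured by plate-scanning imager after 48 hr compound exposure at 37 C; re-replication scored as increased number of nuclei with elevated intensity.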
Potency means the concentration at half of the fitted maximal effect.

Row | SMILES | re-replication activation | Potency
1 | COc1cccc(CNC(=O)C(=O)NCCC2CCCCN2S(=O)(=O)c2ccc(C)cc2)c1 (stereo unspecified) |  | 15.8 µM (active)
2 | COc1ccc(-c2c(C)cc3oc(=O)cc(-c4ccccc4)c3c2C)cc1OC | 14.2% | 
3 | CC[C@]12c3[nH]c4cc(CCC(=O)N(C)C)ccc4c3CCN1C(=O)[C@@H](CC(=O)NCC13CC4CC(CC(C4)C1)C3)C[C@@H]2C(=O)N1CCN(C(=O)C2CC2)CC1 | -2.17% [at 9.22 µM] | 
4 | CCCCOc1ccc(C(=O)NCC(=O)OCC(=O)c2c(N)n(C)c(=O)n(C)c2=O)cc1 | -0.586% | 
5 | COc1cc(OC)cc(C(=O)NC(C(=O)N2CCC2)C(C)C)c1 (stereo unspecified) | -7.72% | 
6 | COc1ccccc1NC(=O)C1CCCN1S(=O)(=O)c1ccc(Cl)cc1 (stereo unspecified) | 12% | 
7 | CC(C)C(NC(=O)c1c(F)cccc1F)C(=O)NNC(=O)c1ccccc1 (stereo unspecified) | 3.18% | 
8 | Oc1ccccc1C1=NN(c2ccccc2)C(c2ccccc2)C1 (stereo unspecified) |  | 8.2 µM (active)
9 | Cc1ccc(-c2csc(C(C#N)=C(O)CN3CCN(C(=O)c4ccco4)CC3)n2)cc1 | 6.14% | 
10 | COC1=CC(=O)OC(C)(c2ccccc2)C1 (stereo unspecified) | -10.5% | 
11 | O=C(C(=O)N1CCc2ccccc2C1)c1c[nH]c2ccccc12 |  | 4.11 µM (active)
12 | O=C(COC(=O)c1cccnc1Cl)Nc1ccc(S(=O)(=O)N2CCOCC2)cc1 | -6.59% | 
13 | Nc1ncnc2c1cnn2C1CC(O)C(CO)O1 (stereo unspecified) | 0.418% | 
14 | Cc1c(C(=O)N2CCCc3ccccc32)sc2nc(-c3ccccc3)cn12 | -5.48% | 
15 | COc1ccc(CCC(=O)Nc2ccc(Cl)c(S(=O)(=O)N3CCOCC3)c2)cc1OC | 0.713% | 
16 | C=CCC[C@H](Cc1ccc(F)cc1)C(=O)OC[C@@H](NC(=O)[C@@H](CC=C)CC(=O)N[C@H](CO)Cc1ccccc1)C(C)(C)C | 0.781% | 
17 | C=CCC[C@H](Cc1ccc(F)cc1)C(=O)OC[C@H](C)NC(=O)[C@H](CC=C)CC(=O)N(CCO)Cc1ccccc1 | 11.5% | 
18 | CC(C(=O)N1CCc2ccccc21)N(C)CC(=O)Nc1ccc(F)cc1 (stereo unspecified) | 24% | 
19 | O=C(CC1Nc2ccccc2NC1=O)Nc1ccccc1 (stereo unspecified) |  | 12.6 µM (active)
20 | O=C1CC(c2ccccc2)C(=O)N2C(=O)CC(c3ccccc3)C(=O)N12 (stereo unspecified) | -19.3% | 
21 | CCCOc1ccccc1C1CC(=O)Nc2cc3c(cc21)OCO3 (stereo unspecified) |  | 3.66 µM (active)

Row | SMILES | re-replication activation | Potency
22 | Cc1ccc(C(=O)O)c(NC=O)c1OCc1ccccc1 | -4.14% | 
23 | COc1cccc(NC(=O)CSc2nnc(C3CCCCC3)n2N)c1 | -7.72% | 
24 | CCOc1ccc(NC(=O)Nc2cc(C)ccc2OC)cc1 | 1.93% | 
25 | CCOC(=O)C1=C(C)Nc2nc3ccccc3n2C1c1cccs1 (stereo unspecified) | -4.46% | 
26 | O=C(CN1C(=O)/C(=C\c2ccccc2F)SC1=S)Nc1nc2ccccc2s1 | -5.4% | 
27 | Cc1ccccc1OC/C(O)=C(\C#N)c1nc2ccccc2[nH]1 | 10.2% | 
28 | CC(=O)Nc1ccc(NC(=O)C(C)OC(=O)c2ccccc2C(=O)c2ccc(Cl)c([N+](=O)[O-])c2)cc1 (stereo unspecified) |  | 16.4 µM (active)
29 | COc1ccccc1NC1=NC(c2ccc(Cl)cc2)N=C(N)N1 (stereo unspecified) |  | 20.6 µM (active)
30 | COCCN(C(=O)C(C)N1C(=O)c2ccccc2C1=O)c1c(N)n(CC(C)C)c(=O)[nH]c1=O (stereo unspecified) | -2.99% | 
31 | CN(c1ccccc1)S(=O)(=O)c1ccc(Cl)c(C(=O)OCC(=O)NCc2ccco2)c1 | -20.4% | 
32 | Cc1ccc(OCCCn2c(=O)oc3ccccc32)cc1 | -16.6% | 
33 | Oc1ccccc1C=NC1CCCCC1N=Cc1ccccc1O (stereo unspecified) | 0.236% | 
34 | O=C(c1[nH]ncc1-c1ccc(Cl)cc1)C1CO1 (stereo unspecified) |  | 16.4 µM (active)
35 | COC(=O)c1c(CCl)noc1C(=O)NC(C)C |  | 20.6 µM (active)
36 | O=c1ccn([C@@H]2O[C@H](CNS(=O)(=O)c3cc4ccccc4s3)[C@@H](O)[C@H]2O)c(=O)[nH]1 | -34% | 
37 | COc1cccc(C(=O)NC(=O)Nc2nc(C)cc(C(F)(F)F)n2)c1 | 22.9% | 
38 | CCNC(=O)CSc1nc(-c2ccccc2)cs1 | 2.29% | 
39 | CCC(=O)NC(Nc1nc2ccc(C)cc2s1)(C(=O)OC)C(F)(F)F (stereo unspecified) | 2.72% | 
40 | CC(OC(=O)c1c(F)cccc1F)C(=O)NCCC1=CCCCC1 (stereo unspecified) | 5.62% | 
41 | O=C(O)c1ccc([N+](=O)[O-])cc1Sc1ccsc1 | -2.95% | 
42 | O=c1oc2ccccc2c(=O)c2ccccc12 | -5.45% | 

Row | SMILES | re-replication activation | Potency
43 | COc1cccc(/C=N/Nc2ccc(S(=O)(=O)Nc3ccccc3C(=O)O)cc2[N+](=O)[O-])c1O | -6.27% | 
44 | CC(C(=O)NC1CCCC1)N(c1ccc(Oc2ccccc2)cc1)S(C)(=O)=O (stereo unspecified) | 11.2% | 
45 | COc1cc2c(cc1CNC[C@H]1O[C@@H](n3cnc(C(N)=O)n3)[C@H](O)[C@@H]1O)OCO2 | 9.12% | 
46 | Cc1ccc(S(=O)(=O)NC[C@H]2O[C@@H](n3cnc4c(N)ncnc43)[C@H](O)[C@@H]2O)s1 | -0.834% | 
47 | COc1ccc(/C=N/NC(=O)C(C)N(c2ccc(OC)cc2)S(C)(=O)=O)cc1 (stereo unspecified) |  | 18.4 µM (active)
48 | COCCN(CCOC)S(=O)(=O)c1ccc(/C(O)=C(\C#N)c2nc3ccccc3[nH]2)cc1 | 2.9% | 
49 | CCCOc1ccc(C(=O)CCC(=O)OC(C)C(=O)Nc2ccc(NC(C)=O)cc2)cc1 (stereo unspecified) | -6.44% | 
50 | Cc1cccc(N(CC(=O)N=Nc2c(O)[nH]c3ccccc23)S(C)(=O)=O)c1C | -0.526% | 
51 | Cc1ccc(S(=O)(=O)N(C)C2(C)CCS(=O)(=O)C2)cc1 (stereo unspecified) | -6.3% | 
52 | CN(C)C(=O)CCc1ccc2c3c([nH]c2c1)[C@]1(CCC2CCCC2)[C@@H](C(=O)N2CCOCC2)C[C@H](CC(=O)NCc2ccco2)C(=O)N1CC3 | 19.7% [at 9.22 µM] | 
53 | C=C1c2cccc(OC)c2O[C@H](C(=O)OCC)[C@@H]1CCCCCC |  | 20.6 µM (active)
54 | Cc1noc(C)c1NC(=O)Nc1ccc2c(c1)C(=O)N([C@H](C)CO)C[C@H](C)[C@@H](CN(C)S(=O)(=O)c1cn(C)cn1)O2 | -13.9% | 
55 | CCC(=O)c1ccc(OCC(=O)Nc2ccc3nc(C)sc3c2)cc1 | -12.9% | 
56 | CCN(C[C@H]1N[C@@](Cc2ccccc2)(C(=O)OC)[C@H]2C(=O)N(Cc3ccccc3)C(=O)[C@@H]12)C(=O)c1ccc(C)cc1 | 6.19% | 
57 | O=C(NCC1CCCCC1)NCC1CCCCC1 | 5.1% | 
58 | CC(=O)N(O)CCCCCNC(=O)CCC(=O)N(O)CCCCCNC(=O)CCC(=O)N(O)CCCCCNC(=O)CCC(=O)O | -1.74% | 
59 | Cc1ccc(COc2ccc(/C=N/NC(=O)CN3CCCCC3)cc2)cc1 | 0.267% | 
60 | COC(=O)c1ccccc1NC(=O)Cc1ccccc1OC | 4.59% | 
61 | FC(F)(F)c1ccc(-c2cccc3c2C2CC3CCN2Cc2ccccc2)cc1 (stereo unspecified) | -0.788% | 
